Source: PubChem
Most compounds without a hit are left out; they make up all but 0.59% or so of the library.
Rango-impB inh = inhibitors of Rango-importin beta complex formation. Rango CFP/YFP FRET sensor + importin beta, 45 min. Potency, µM (series often up to 92.2 µM), without a hit: top-dose inhibition of complex formation. hit rate 0.031% among 340,000. AID 540263;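 also: potency is read from the fitted curve at half-maximal effect; 0% = DMSO wells and 100% = buffer wells lacking importin beta; nearly all actives have a fitted effect of over 15% in size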
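Inhibition scored from the CFP 486 nm/YFP 530 nm FRET ratio 45 min after adding 0.125 microM importin beta to 50 nM Rango biosensor preincubated 5 min with compound (room temperature, PBS with DTT, Tween-20, BSA). No-importin wells as positive control.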
Rango release inh = inhibitors of RanGTP-induced Rango-importin beta complex dissociation. O95149+P62826. Biochemical FRET Rango-importin beta, RanGTP-induced dissociation. Potency, µM (titrated, usually from 46.1 µM), inactives show at the highest dose activity change, negative = inhibition. hit rate 0.071% among 340,000. AID 540253; also: potency is read from the fitted curve at half-maximal effect; % of control where 0% means no effect; nearly all actives have a fitted effect of over 45% in size
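Quantitative HTS using a FRET biosensor: 0.1 uM Rango, 0.25 uM importin beta, 0.6 uM Ran, 2 mM GTP, 0.2 uM RCC1 final, PBS with DTT, Tween-20 and BSA. Post-read taken 45 min after Ran addition.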
uPA surface inh = inhibitors of cell surface uPA generation. Potency, µM (highest dose often 38.3 µM), for inactives: top-dose activity change, negative = inhibition, hits mostly inhibitors. hit rate 0.31% among 330,000. cell surface uPA generation assay, qHTS; active = well fitted inhibition curve with a large enough effect; inconclusive = small, poorly fitted or top-dose-only effect; inactive = no such curve, though single readings can be large or run the other way; tested in mouse RAW 264.7 cells; also: potency is read from the fitted curve at half-maximal effect; % is scaled to controls: 0 for no effect and ±100 for the full control effect; nearly all actives have a fitted effect of over 55% in size
Giardia killer = kills Giardia lamblia; Giardia lamblia trophozoite viability; activity change, % at 7.66 µM, hits read low; hit rate 0.15% among 340,000; AID 540267; in the data active = activity change below about -80%; inconclusive = between about -30% and that limit;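 also: parasites exposed to compound for two days anaerobically before the ATP read; % is scaled to controls: 0 for no effect and ±100 for the full control effect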
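ATP-content bioluminescence gauges trophozoite survival. Cells (100/well) receive compound and incubate anaerobically for 48 hrs at 37 deg C; detection reagent follows for 15-30 min at room temperature.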
Integrin act MD = activates integrin-mediated alleviation for muscular dystrophy | alpha7betagal myoblasts, beta-gal FDG fluorescence, 48 h | Potency, µM (titrated, usually from 38.3 µM), for inactives: top-dose activation, hits mostly activators | hit rate 0.064% among 350,000; active = well fitted activation curve with a large enough effect; inconclusive = small, poorly fitted or top-dose-only effect; inactive = no such curve, though single readings can be large or run the other way;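 also: potency is read from the fitted curve at half-maximal effect; 100% = response of the positive control SU9516; nearly all actives have a fitted effect of over 60% in size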
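Alpha7betagal+/- myoblasts (passage 13) were plated 16-24 hr, then exposed to compounds (1:260 dilution of DMSO stock) for 48 hours at 37C. After MPER lysis, β-galactosidase reporter activity was read as FDG fluorescence (ex 480/em 540) after 30 minutes.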
* hit, by the source's call; ? = inconclusive; nt = no result given; [ ] = another dose, or the depositor's remark. Unless noted, calls follow the shape of the full dose curve.

SMILES	Rango-impB inh	Rango release inh	uPA surface inh	Giardia killer	Integrin act MD
Cn1nc(-c2ccncc2)nc2c(=O)n(C)c(=O)nc1-2	nt	nt	nt	-88*	nt
O=C(c1sc2ccccc2c1Cl)N(Cc1ccco1)C1CCS(=O)(=O)C1 (configuration not stated)	?	18µM*	nt	1	10%[7.66 µM]
CCOC(=O)c1ccc(NC(=O)c2ncn3c2C(=O)N[C@H](C)C3)cc1	nt	nt	nt	nt	28%
Cc1ccc(S(=O)(=O)N2CCN(c3nc(-c4cccs4)nc4ccccc34)CC2)cc1	nt	nt	nt	-10	nt
O=C(CSc1nnc(NC(=O)c2ccccc2F)s1)NCc1ccco1	-2%	14%	7.9µM*	2	-8%
O=C(Nc1ccc(Cl)c(Cl)c1)Nc1nccs1	7%	-11%	3.2µM*	-17	-18%
CCCC(=O)Nc1ccccc1NC(=O)c1ccc(OCC)cc1	10%	-4%	12%	-10	11µM*
CCOc1ccc2c(c1)C(C)=CC(C)(C)N2S(=O)(=O)c1ccc(F)cc1	0%	-6%	8.9µM*	-19	-24%
O=C(Nc1ccc2[nH]ccc2c1)c1cccs1	0%	12%	7.1µM*	?	7%
COc1ccc(/C=C/c2ccccc2)cc1C1C2C=CCCC2(C)C(=O)N1Cc1ccccc1 (configuration not stated)	nt	nt	nt	-8	nt
Clc1ccc(/C=N/Nc2ccccn2)cc1	-4%	-5%	0%	-2	1%
Cc1ccnc(NC(=O)c2sc3ccccc3c2Cl)c1	0%	-7%	-3%	-80*	6%
COc1cccc(OC)c1C(=O)OCC(=O)N(c1ccccc1)C1CCCCC1	0%	-7%	-6%	0	-5%
COc1ccccc1N1CCN(S(=O)(=O)CCNC(=O)c2cc(OC)c(OC)c(OC)c2)CC1	4%	4%	13µM*	22	-51%
O=C(Nc1ccccc1C(=O)O)c1ccc(NC(=O)C2CC2)cc1	-3%	-11%	7.9µM*	?	-21%
O=C(Nc1ccc(N2CCCCC2)cc1)c1ccc([N+](=O)[O-])o1	0%	-1%	-3%	-85*	-42%
CC1CCCC(C)N1CCCNC(=O)c1ccc2nc(N3CCCCC3)sc2c1 (configuration not stated)	?	-28%	?	3	-43%
CS(=O)(=O)c1ccc2nc(NC(=O)c3ccco3)sc2c1	?	0%	10µM*	-15	29%
O=C(c1cccc(S(=O)(=O)N2CCOCC2)c1)N1CCN(S(=O)(=O)c2cccc([N+](=O)[O-])c2)CC1	0%	2%	-1%	8	-10%
CCOC(=O)COc1cccc2c(=O)n(CC(=O)NCc3ccc4c(c3)OCO4)ccc12	-2%	2%	1µM*	-12	7%
C/C=C/c1ccc(O)c(OC)c1	-3%	-20%	-27%	-9	3%
CCOC(=O)C1=C(C)N=c2s/c(=C\c3ccc(O)c([N+](=O)[O-])c3)c(=O)n2C1c1ccccc1OC (configuration not stated)	4%	-20%	3%	?	21%
CCOc1ccc2c(c1)C(C)=CC(C)(C)N2S(=O)(=O)c1ccc(NC(C)=O)cc1	-2%	16%	?	7	0%
COc1cc(NC(=O)c2cccs2)c(OC)cc1NC(=O)c1cccs1	?	18µM*	-2%	-6	12%
CS(=O)(=O)c1ccc(Cl)c(NC(=O)CSc2nncn2-c2ccccc2)c1	-1%	0%	-6%	-10	13µM*
CC1CC(C)CN(C(=O)/C=C/c2ccc([N+](=O)[O-])s2)C1 (configuration not stated)	-3%	-27%	3.5µM*	?	-13%
Cc1nc(SCC(=O)Nc2nccs2)c(C#N)c(C)c1C	?	26µM*	1µM*	?	7%
O=C(COC(=O)C12CC3CC(CC(Br)(C3)C1)C2)NCc1ccco1	nt	nt	nt	6	nt
S=C(NCCN1CCOCC1)Nc1ccc(-c2nc3ccccc3[nH]2)cc1	1%	-18%	10µM*	-9	?
CCn1nc(-c2ccc(C)cc2)nc2c(=O)n(C)c(=O)nc1-2	nt	nt	nt	-102*	nt
